Several values for one entry are separate records, joined by “and”; a condition that tells them apart may be missing. Equal values may be shown once. Inconclusive results are not listed. The source holds several records for some structures; these can differ, active in one and inactive in another. Activity calls are given as the source filed them. Unless noted, calls follow the shape of the dose curve; as a rule, active = well fitted curve in the direction sought with a large enough effect in the repeat runs; inconclusive = weak or mixed curves; inactive = no such curve, though single readings can be large; an effect the other way counts as inactive or inconclusive.
Assays:
[1] = qHTS assay to identify small molecule antagonists of the estrogen receptor alpha (ER-alpha) signaling pathway using the BG1 cell line in the presence of 0.1 nM 17-beta-estradiol - cell viability counter screen (AID 1259241); also: nearly all actives have a fitted effect of over 40% in size; also: potency is read from the fitted curve at half-maximal effect
Procedure, shortened: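 Cytotoxicity counter-screen: live-cell protease activity measured by fluorescence (30 min reagent step) in the same wells. Cells were VM7Luc4E2 with endogenous ER-alpha and ERE-driven luciferase, treated 22 hr at 37C alongside 0.1 nM 17beta-estradiol final.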

[2] = qHTS assay to identify small molecule antagonists of the androgen receptor (AR) signaling pathway using the MDA cell line in the presence of 0.5 nM R1881 - cell viability counter screen (AID 1259242); also: nearly all actives have a fitted effect of over 45% in size; also: potency is read from the fitted curve at half-maximal effect
Procedure, shortened: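 Counter screen for cytotoxicity run in the same wells as the AR antagonist reporter screen: MDA-kb2 cells were treated 16 hr with test compounds and 0.5 nM R1881, then live-cell protease activity was measured by fluorescence.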

[3] = biological target: Androgen receptor (Homo sapiens) (UniProt P10275); experiment: qHTS assay to identify small molecule antagonists of the androgen receptor (AR) signaling pathway using the MDA cell line in the presence of 0.5 nM R1881 (AID 1259243); also: nearly all actives have a fitted effect of over 50% in size; also: potency is read from the fitted curve at half-maximal effect
Procedure, shortened: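 Luciferase luminescence is the read-out: compounds are tested for suppressing 0.5 nM R1881-driven MMTV reporter activity in MDA-kb2 cells after 16 hr at 37C.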

[4] = biological target: Estrogen receptor (Homo sapiens) (UniProt P03372); experiment: qHTS assay to identify small molecule antagonists of the estrogen receptor alpha (ER-alpha) signaling pathway using the BG1 cell line in the presence of 0.1 nM 17-beta-estradiol (AID 1259244); also: nearly all actives have a fitted effect of over 50% in size; also: potency is read from the fitted curve at half-maximal effect
Procedure, shortened: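 Cells: VM7Luc4E2, endogenous ER-alpha, 4x ERE-luc stable. Pre-culture 5 d, phenol red-free, charcoal-stripped FBS. Plated 24 h, compound + E2 0.1 nM final, 22 h 37C/5% CO2. Readout ONE-Glo luminescence.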

[5] = qHTS assay to identify small molecule HDAC inhibitors (AID 1259364); also: top concentration of the series differs between compounds; nearly all actives have a fitted effect of over 45% in size
Procedure, shortened: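 Luminescence from a cell-permeant luminogenic class I/II HDAC substrate reports endogenous deacetylase activity in intact HCT-116 cells treated with compounds for 2 h.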

[6] = qHTS assay to identify small molecule agonists of the sonic hedgehog signaling (Shh) pathway - cell viability counter screen (AID 1259366); also: nearly all actives have a fitted effect of over 50% in size; also: potency is read from the fitted curve at half-maximal effect
Procedure, shortened: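 Cytotoxicity counter screen: CellTiter-Fluor reagent added after 23 h compound exposure, then 1 h at 37C and fluorescence read. Cells were 3T3 Gli1-Luc, seeded 2,000 per well and dosed 4 h post-plating.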

[7] = qHTS assay to identify small molecule agonists of the sonic hedgehog signaling (Shh) pathway (AID 1259368; calls by dose curve; also: nearly all actives have a fitted effect of over 15% in size; also: potency is read from the fitted curve at half-maximal effect;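 as to activity change: NIH/3T3-derived 3T3Gli1-Luc cells carrying a stable Gli1-driven firefly luciferase reporter; series mostly up to about 92 µM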)
Procedure, shortened: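 3T3Gli1-Luc (NIH/3T3 clone, stable Gli1-Luc); 4 hr pre-incubation, then cpd in DMSO 24 hr, 37 C/5% CO2; luciferase reagent 30 min RT; luminescence.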

[8] = qHTS assay to identify small molecule antagonists of the sonic hedgehog signaling (Shh) pathway (AID 1259369; calls by dose curve; also: nearly all actives have a fitted effect of over 45% in size; also: potency is read from the fitted curve at half-maximal effect)
Procedure, shortened: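 3T3Gli1-Luc, conditioned-medium-stimulated, 24hr cpd, 37C/5% CO2; Gli1-driven firefly Luc luminescence after 30min RT with luciferase reagent. Cells plated 4hr before cpd.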

[9] = biological target: Estrogen receptor beta (Homo sapiens) (UniProt Q92731); experiment: qHTS assay to identify small molecule antagonists of the estrogen receptor beta (ER-beta) signaling pathway (AID 1259378; active = well fitted inhibition curve with a large enough effect in the signal ratio in the repeat runs, not every such curve was filed as active; the % refers to the signal ratio; also: potency is read from the fitted curve at half-maximal effect)
Procedure, shortened: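 ER-beta-UAS-bla HEK293T cells in 2% charcoal-stripped FBS medium treated with compound plus 1nM final 17-beta-estradiol for 16 hr at 37C. Beta-lactamase reporter read by FRET substrate fluorescence after 2 hours at room temperature.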

[10] = qHTS assay to identify small molecule agonists of the estrogen receptor beta (ER-beta) signaling pathway - cell viability counter screen (AID 1259380); also: nearly all actives have a fitted effect of over 30% in size; also: potency is read from the fitted curve at half-maximal effect
Procedure, shortened: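 HEK293T ER-beta-UAS-bla; 2% CS-FBS; 6 hr pre-plate, 16 hr cpd at 37C/5% CO2; LiveBLAzer read first, then CellTiter-Glo 30 min RT, luminescence.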

[11] = biological target: Androgen receptor (Homo sapiens) (UniProt P10275); experiment: qHTS assay to identify small molecule agonists of the androgen receptor (AR) signaling pathway in the presence of an antagonist (AID 1259381; calls by dose curve; also: nearly all actives have a fitted effect of over 15% in size)
Procedure, shortened: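 MDA-kb2 cells, 3,000/well, rested 5hr at 37C/0% CO2 → nilutamide 3.0uM final or buffer → compounds, 15 conc. → 16hr at 37C → ONE-Glo, 30min RT → luminescence.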

[12] = qHTS assay to identify small molecule antagonists of the estrogen receptor beta (ER-beta) signaling pathway - cell viability counter screen (AID 1259382); also: nearly all actives have a fitted effect of over 55% in size; also: potency is read from the fitted curve at half-maximal effect; as to activity change, negative = cytotoxicity: series mostly up to about 92 µM
Procedure, shortened: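 Cells: ER-beta-UAS-bla HEK293T, 2,000/well, 2% CS-FBS, 6 hr settle. Cpd + E2 (1nM final), 16 hr, 37C/5% CO2. Bla FRET substrate 2 hr RT, then CellTiter-Glo 30 min RT, luminescence.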

[13] = qHTS assay to identify small molecule agonists or antagonists of the thyroid stimulating hormone receptor (TSHR) signaling pathway - wild type cell line counter screen (AID 1259384; calls by dose curve)
Procedure, shortened: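 Wild-type Hek293 cells, 800/well, 18 h at 37C, then compound with Ro20-1724 for 30 min RT. cAMP by HTRF (cAMP-d2/anti-cAMP cryptate), 1 h RT, fluorescence read. 15 concentrations, triplicates.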

[14] = biological target: Thyrotropin receptor (Homo sapiens) (UniProt P16473); experiment: qHTS assay to identify small molecule antagonists of the thyroid stimulating hormone receptor (TSHR) signaling pathway (AID 1259385; calls by dose curve; also: nearly all actives have a fitted effect of over 20% in size)
Procedure, shortened: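 TSHR-HEK293 cells (800/well) plated 18 h, then compounds with Ro20-1724 and TSH at 1.5 ng/mL final, 30 min at room temperature. cAMP quantified by HTRF (cAMP-d2/anti-cAMP-cryptate, 1 h); 15 concentrations in triplicate.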

[15] = qHTS assay to identify small molecule HDAC inhibitors - cell viability counter screen (AID 1259365); also: nearly all actives have a fitted effect of over 50% in size; also: potency is read from the fitted curve at half-maximal effect; as to activity change, negative = cytotoxicity: series mostly up to about 92 µM
Procedure, shortened: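 CellTiter-Glo luminescence (30 min, room temperature) reported viability after a 2 h compound exposure at 37 C. Cells: wild-type HCT-116, 1,500 per well, seeded the night before.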

[16] = qHTS assay to identify small molecule agonists of the androgen receptor (AR) signaling pathway in the presence of an antagonist - cell viability counter screen (AID 1259379); also: nearly all actives have a fitted effect of over 25% in size; also: potency is read from the fitted curve at half-maximal effect;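 as to activity change, negative = cytotoxicity: MDA-kb2 human breast cancer cells carrying an MMTV luciferase reporter; series mostly up to about 92 µM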
Procedure, shortened: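 Cells: MDA-kb2 (MMTV-luc, AR and GR elements), 3,000/well, 5 hr settle. Added: nilutamide 3.0uM final, then compounds (15 conc.). Incubation: 16 hr, 37C, no CO2. Read-out: CellTiter-Fluor, 1 hr, fluorescence.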

[17] = biological target: Estrogen receptor (Homo sapiens) (UniProt P03372); experiment: qHTS assay to identify small molecule agonists of the estrogen receptor alpha (ER-alpha) signaling pathway in the presence of an antagonist (AID 1259383; calls by dose curve; also: nearly all actives have a fitted effect of over 15% in size; also: potency is read from the fitted curve at half-maximal effect; as to activation: top concentration of the series differs between compounds)
Procedure, shortened: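 VM7Luc4E2, endog. ER-alpha + 4×ERE-luc; charcoal-stripped FBS, phenol red-free, 5 d; 24hr plating; +10.0nM ICI-182,780 (final); cpds 15 conc, 22hr, 37C/5% CO2; ONE-Glo luminescence.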

[18] = qHTS assay to identify small molecule phospholipidosis (PLD) inducers (AID 1259344; active = well fitted curve in the direction sought with a large enough effect; an effect the other way counts as inactive or inconclusive)
Procedure, shortened: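 Quantitative HTS in HepG2: compound plus LipidTOX Red dye for 24 h, paraformaldehyde fixation with Hoechst 33342, widefield high-content imaging; amiodarone as positive and DMSO as negative control.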

[19] = qHTS assay to identify small molecule antagonists of the sonic hedgehog signaling (Shh) pathway - cell viability counter screen (AID 1259367); also: nearly all actives have a fitted effect of over 55% in size; also: potency is read from the fitted curve at half-maximal effect
Procedure, shortened: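 Seed 3T3 Gli1-Luc cells at 2,000 per well; incubate 4 hr; add compound in DMSO, then conditioned medium; incubate at 37C with 5% CO2; add CellTiter-Fluor after 23 hr; read fluorescence 1 hr later.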

[20] = biological target: Estrogen receptor beta (Homo sapiens) (UniProt Q92731); experiment: qHTS assay to identify small molecule agonists of the estrogen receptor beta (ER-beta) signaling pathway (AID 1259377; active = well fitted activation curve with a large enough effect in the signal ratio in the repeat runs, not every such curve was filed as active; the % refers to the signal ratio; also: potency is read from the fitted curve at half-maximal effect)
Procedure, shortened: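 Ratiometric beta-lactamase FRET read-out came after 2 h substrate loading at room temperature. It followed 16 h compound treatment at 37C of GripTite HEK293T cells carrying a UAS-bla reporter, plated in 2% charcoal-stripped FBS medium.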
% is scaled to controls: 0 for no effect and ±100 for the full control effect.

Estrogen receptor (Homo sapiens), sequence (P03372 whole entry, looked up): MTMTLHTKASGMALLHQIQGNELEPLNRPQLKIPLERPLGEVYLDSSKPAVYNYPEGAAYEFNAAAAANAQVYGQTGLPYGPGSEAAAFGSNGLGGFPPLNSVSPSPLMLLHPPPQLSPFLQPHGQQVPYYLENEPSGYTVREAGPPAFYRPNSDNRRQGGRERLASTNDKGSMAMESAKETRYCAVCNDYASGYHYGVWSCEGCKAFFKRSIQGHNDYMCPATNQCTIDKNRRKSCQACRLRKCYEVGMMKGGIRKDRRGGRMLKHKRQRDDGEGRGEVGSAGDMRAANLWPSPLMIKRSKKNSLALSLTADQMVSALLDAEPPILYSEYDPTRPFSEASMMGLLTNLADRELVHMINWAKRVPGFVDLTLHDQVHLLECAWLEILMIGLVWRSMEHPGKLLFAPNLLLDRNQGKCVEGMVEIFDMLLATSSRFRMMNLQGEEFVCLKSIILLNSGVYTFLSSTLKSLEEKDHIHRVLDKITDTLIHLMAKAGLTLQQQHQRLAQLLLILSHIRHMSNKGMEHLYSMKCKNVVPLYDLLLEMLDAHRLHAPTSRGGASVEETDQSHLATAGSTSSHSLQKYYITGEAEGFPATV
Thyrotropin receptor (Homo sapiens), sequence (P16473 whole entry, looked up): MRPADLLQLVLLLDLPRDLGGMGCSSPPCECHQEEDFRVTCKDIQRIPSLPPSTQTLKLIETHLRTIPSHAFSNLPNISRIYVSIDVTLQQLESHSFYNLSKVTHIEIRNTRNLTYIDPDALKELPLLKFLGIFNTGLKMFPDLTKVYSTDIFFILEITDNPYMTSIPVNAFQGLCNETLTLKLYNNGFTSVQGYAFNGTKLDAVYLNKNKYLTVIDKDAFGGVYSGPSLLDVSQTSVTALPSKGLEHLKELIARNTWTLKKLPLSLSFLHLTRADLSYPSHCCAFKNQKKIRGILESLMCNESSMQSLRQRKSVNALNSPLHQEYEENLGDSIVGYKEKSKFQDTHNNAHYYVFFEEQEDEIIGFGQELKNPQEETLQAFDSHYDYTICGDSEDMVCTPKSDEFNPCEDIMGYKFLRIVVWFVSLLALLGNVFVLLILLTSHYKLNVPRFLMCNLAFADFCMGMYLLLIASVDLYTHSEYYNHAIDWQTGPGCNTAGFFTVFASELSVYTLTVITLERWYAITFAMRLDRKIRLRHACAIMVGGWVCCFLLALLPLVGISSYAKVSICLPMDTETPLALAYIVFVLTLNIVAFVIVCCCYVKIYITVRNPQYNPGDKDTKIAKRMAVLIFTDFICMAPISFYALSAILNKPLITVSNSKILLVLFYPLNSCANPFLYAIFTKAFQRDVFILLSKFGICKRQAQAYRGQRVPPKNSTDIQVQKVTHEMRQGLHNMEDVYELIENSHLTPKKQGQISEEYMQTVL
Estrogen receptor beta (Homo sapiens), sequence (Q92731 whole entry, looked up): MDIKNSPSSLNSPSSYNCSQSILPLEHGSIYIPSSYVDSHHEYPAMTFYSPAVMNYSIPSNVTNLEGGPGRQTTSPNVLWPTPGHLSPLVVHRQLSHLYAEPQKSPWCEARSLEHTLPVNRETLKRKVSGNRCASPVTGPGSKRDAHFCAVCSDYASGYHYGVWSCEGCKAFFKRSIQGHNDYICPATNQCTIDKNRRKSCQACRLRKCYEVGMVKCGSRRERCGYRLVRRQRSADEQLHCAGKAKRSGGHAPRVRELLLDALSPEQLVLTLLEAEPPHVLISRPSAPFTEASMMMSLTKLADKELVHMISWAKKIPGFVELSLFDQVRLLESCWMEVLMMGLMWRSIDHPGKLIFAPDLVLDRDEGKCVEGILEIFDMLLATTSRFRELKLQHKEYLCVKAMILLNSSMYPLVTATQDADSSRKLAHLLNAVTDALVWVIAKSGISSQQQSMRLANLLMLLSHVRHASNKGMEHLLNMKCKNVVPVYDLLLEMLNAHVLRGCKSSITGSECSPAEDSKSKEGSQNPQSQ
Androgen receptor (Homo sapiens), sequence (P10275 whole entry, looked up): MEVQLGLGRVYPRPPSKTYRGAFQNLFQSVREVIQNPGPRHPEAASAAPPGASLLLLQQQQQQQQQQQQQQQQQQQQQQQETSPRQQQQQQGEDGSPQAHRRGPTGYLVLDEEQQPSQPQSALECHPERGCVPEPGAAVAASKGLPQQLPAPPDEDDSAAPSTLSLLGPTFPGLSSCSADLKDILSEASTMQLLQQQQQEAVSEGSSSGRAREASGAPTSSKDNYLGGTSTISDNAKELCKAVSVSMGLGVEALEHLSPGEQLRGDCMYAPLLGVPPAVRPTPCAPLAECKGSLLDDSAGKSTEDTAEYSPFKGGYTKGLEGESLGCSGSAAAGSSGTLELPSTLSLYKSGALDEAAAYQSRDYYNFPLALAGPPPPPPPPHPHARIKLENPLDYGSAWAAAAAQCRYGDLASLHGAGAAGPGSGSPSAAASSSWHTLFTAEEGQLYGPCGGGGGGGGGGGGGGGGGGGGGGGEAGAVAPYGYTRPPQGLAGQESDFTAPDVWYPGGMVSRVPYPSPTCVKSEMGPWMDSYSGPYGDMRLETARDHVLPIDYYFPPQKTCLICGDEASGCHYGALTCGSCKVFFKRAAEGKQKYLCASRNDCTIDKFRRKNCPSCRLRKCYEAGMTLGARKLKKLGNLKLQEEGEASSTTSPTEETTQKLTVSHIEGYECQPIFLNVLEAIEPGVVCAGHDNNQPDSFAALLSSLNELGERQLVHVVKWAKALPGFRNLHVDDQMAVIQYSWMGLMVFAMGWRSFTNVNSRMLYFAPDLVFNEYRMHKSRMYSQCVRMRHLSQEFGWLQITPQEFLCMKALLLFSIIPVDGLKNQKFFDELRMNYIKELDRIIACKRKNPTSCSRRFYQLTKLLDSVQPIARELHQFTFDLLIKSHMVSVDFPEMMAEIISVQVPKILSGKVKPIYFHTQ

C=CC(=O)OCC(CO)(COCC(COC(=O)C=C)(COC(=O)C=C)COC(=O)C=C)COC(=O)C=C
inactive: Potency [5] | Potency [11] | outcome [13] | Potency [14]
active: Potency [1] 15.2 µM | Potency [2] 3.03 µM | Potency [3] 2.4 µM | Potency [4] 17 µM | Potency [6] 1.07 µM | Potency [7] 0.957 µM | Potency [8] 0.48 µM | Potency [9] 4.8 µM | Potency [10] 9.57 µM | Potency [12] 7.6 µM

N=C1C=CC(=C(c2ccc(N)cc2)c2ccc(N)cc2)C=C1
active: Potency [1] 30.6 µM | Potency [2] 9.69 µM | Potency [3] 3.06 µM | Potency [4] 7.7 µM | Potency [15] 24.3 µM | Potency [6] 21.7 µM | Potency [8] 12.2 µM | Potency [16] 12.2 µM | Potency [10] 7.7 µM
inactive: Potency [7] | Potency [11] | Potency [12] | Potency [17]

CC[C@H](c1ccc(O)cc1)[C@@H](CC)c1ccc(O)cc1
active: Potency [3] 15.4 µM and 26.6 µM | Potency [4] 48.6 µM | Potency [8] 7.7 µM | Potency [20] 0.0011 µM | Potency [17] 4.3 nM and 8.4 nM
inactive: Potency [1] | Potency [2] | Potency [18] | Potency [5] | Potency [15] | Potency [7] | Potency [16] | Potency [11] | Potency [12]
48.6 µM (active) and inactive: Potency [19] | Potency [10]
54.5 µM (active) and inactive: Potency [6]

CCC(C)Nc1ccc(NC(C)CC)cc1 (stereo not drawn)
inactive: Potency [5] | Potency [7] | Potency [11]
active: Potency [1] 9.88 µM | Potency [2] 24.8 µM | Potency [3] 1.57 µM | Potency [4] 2.48 µM | Potency [15] 24.8 µM | Potency [6] 11.1 µM | Potency [8] 3.93 µM | Potency [16] 24.8 µM | Potency [10] 3.93 µM | Potency [12] 5.55 µM

Cc1cc(O)c(Cl)c(C)c1Cl
inactive: Potency [1] | Potency [2] | Potency [3] | Potency [4] | Potency [5] | Potency [15] | Potency [7] | Potency [8] | Potency [20] | Potency [9] | Potency [16] | Potency [11] | Potency [12] | outcome [13] | Potency [14]

O=C(c1ccc(F)cc1)C1CCN(CCn2c(=O)[nH]c3ccccc3c2=O)CC1
inactive: Potency [1] | Potency [2] | Potency [3] | Potency [4] | Potency [18] | Potency [15] | Potency [6] | Potency [19] | Potency [7] | Potency [8] | Potency [20] | Potency [9] | Potency [16] | Potency [11] | Potency [17] | outcome [13] | Potency [14]

C[n+]1cc2c3c(ccc2c2ccc4cc5c(cc4c21)OCO5)OCO3
inactive: activity change, negative = inhibition [4] -84.3% [at 19 µM] | Potency [18] | activity change, negative = cytotoxicity [15] 25% [at 19 µM] | activity change [7] -5.86% [at 18.9 µM, stronger effect = higher value] | activation [11] -10.3% [at 19 µM] | cAMP activity change [13] 4.72% [at 18.9 µM]
active: Potency [1] 13 µM | Potency [2] 10.3 µM | Potency [3] 7.3 µM | Potency [6] 1.64 µM | Potency [19] 2.91 µM | Potency [16] 11.6 µM | Potency [10] 2.59 µM | Potency [12] 3.66 µM

From PubChem BioAssay (Tox21)
